Results reported in PubChem BioAssay (NCATS).
Results filed as inconclusive are left out. Activity calls are given as the source filed them. Calls follow the shape of the dose curve; as a rule, active = well fitted curve in the direction sought with a large enough effect; inconclusive = small, poorly fitted or top-dose-only effect, or another doubt; inactive = no such curve, though single readings can be large; an effect the other way counts as inactive or inconclusive.

Key:
[1] = SW1088 Cancer Cell Toxicity qHTS against the NCATS CANVASS Library (AID 1347350); also: nearly all actives have a fitted effect of over 75% in size; also: potency is read from the fitted curve at half-maximal effect; as to activity change, negative = cytotoxicity: series mostly up to about 38 µM; % is scaled to controls: 0 for no effect and ±100 for the full control effect
Summary of the method: (§1)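 Cells were seeded at 1000 per well, allowed 4 h at 37 degrees C/5% CO2, then pin-treated with an 11-point compound series. After 72 h, viability was read as CellTiter-Glo luminescence following 15min at room temperature.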

[2] = HPAF-II 24hr Apoptosis Induction qHTS against the NCATS CANVASS Library (AID 1347356); also: 0% is about no effect
Summary of the method: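 Caspase-Glo 3/7 luminescence, read after 15 min room-temperature development, measures apoptosis in HPAF-II cells treated 24 h at 37 degrees C with an 11-point concentration series; 500 cells/well; doxorubicin control.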

[3] = HPAF-II 12hr Apoptosis Induction qHTS against the NCATS CANVASS Library (AID 1347358); also: 0% is about no effect
Summary of the method: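 Caspase-3/7 activation by DEVD-substrate luminescence (Caspase-Glo 3/7, 15 min, room temperature) after a 12-hour compound exposure in 11 concentrations, of HPAF-II pancreatic cells seeded at 500/well in DMEM with 10% FBS.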

[4] = HEK293 24hr Apoptosis Induction qHTS against the NCATS CANVASS Library (AID 1347359); also: 0% is about no effect
Summary of the method: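 Caspase-3/7 activation measured as luminescence from the DEVD-based Caspase-Glo reagent, 15 min at room temperature, following 24-hour compound treatment of HEK293 cells.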

[5] = tested on: NAD(P)H diaphorase (Clostridium kluyveri); assay: Diaphorse counterscreen qHTS: Assay Interference Panel against the NCATS CANVASS Library (AID 1347362); also: potency is read from the fitted curve at half-maximal effect; as to activity change, negative = inhibition: 0% is about no effect
Summary of the method: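 Counterscreen for coupling-enzyme interference: resorufin fluorescence from resazurin/NADH turnover, read after 5 min at room temperature. Compounds were tested over an 11-point series after 15 min dark preincubation with diaphorase in PBS-Tween.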

[6] = molecular target: Luciferin 4-monooxygenase (Photinus pyralis) (UniProt P08659); assay: Firefly luciferase counterscreen qHTS: Assay Interference Panel against the NCATS CANVASS Library (AID 1347363); also: series mostly up to about 57 µM; 0% is about no effect
Luciferin 4-monooxygenase (Photinus pyralis), sequence (P08659 whole entry, looked up): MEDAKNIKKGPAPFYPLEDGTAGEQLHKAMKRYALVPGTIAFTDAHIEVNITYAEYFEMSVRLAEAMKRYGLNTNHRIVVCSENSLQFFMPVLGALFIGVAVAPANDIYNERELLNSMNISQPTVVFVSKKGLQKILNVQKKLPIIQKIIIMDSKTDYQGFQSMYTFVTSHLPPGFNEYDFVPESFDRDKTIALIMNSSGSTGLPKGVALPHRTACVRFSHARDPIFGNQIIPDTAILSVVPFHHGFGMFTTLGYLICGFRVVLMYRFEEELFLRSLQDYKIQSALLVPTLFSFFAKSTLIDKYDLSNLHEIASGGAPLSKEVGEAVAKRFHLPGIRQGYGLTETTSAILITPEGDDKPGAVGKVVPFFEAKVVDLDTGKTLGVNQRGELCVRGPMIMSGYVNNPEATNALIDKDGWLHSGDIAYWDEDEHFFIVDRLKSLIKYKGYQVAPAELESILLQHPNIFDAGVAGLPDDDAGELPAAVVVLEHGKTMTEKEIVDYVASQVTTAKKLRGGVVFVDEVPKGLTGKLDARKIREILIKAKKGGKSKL
Summary of the method: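 Luminescence inhibition readout: compounds (11-point qHTS) sat 15 min at room temperature with substrate mix (0.013 mM luciferin and ATP), then firefly luciferase was added and signal read 5 min later.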

[7] = KB-8-5-11 Cancer Cell Toxicity qHTS against the NCATS CANVASS Library (AID 1347364); also: nearly all actives have a fitted effect of over 75% in size; also: potency is read from the fitted curve at half-maximal effect; as to activity change, negative = toxicity: series mostly up to about 46 µM; % is scaled to controls: 0 for no effect and ±100 for the full control effect
Summary of the method: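 Viability read as CellTiter-Glo luminescence after 72 h at 37 °C, 5% CO2. 11-point compound series on 500 KB-8-5-11 cells/well in DMEM/10% FBS. Follow-up plating included 1 uM tariquidar in the medium.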

[8] = KB-3-1 Cancer Cell Toxicity qHTS against the NCATS CANVASS Library (AID 1347366); also: nearly all actives have a fitted effect of over 75% in size; also: potency is read from the fitted curve at half-maximal effect; as to activity change, negative = cytotoxicity: series mostly up to about 46 µM; % is scaled to controls: 0 for no effect and ±100 for the full control effect
Summary of the method: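 500 KB-3-1 cells/well; compounds pin-transferred, 11-pnt series; 72 hr, 37C/5% CO2; CellTiter-Glo, 10 min RT; luminescence read-out.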

[9] = molecular target: Nuclear receptor subfamily 1 group I member 3 (Homo sapiens) (UniProt Q14994); assay: qHTS for Constitutive Androstane Receptor (CAR) Antagonist screened against the NCATS CANVASS Library (AID 1347372); also: potency is read from the fitted curve at half-maximal effect;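 as to activity change, negative = inhibition: cells stimulated with 50 nM CITCO agonist so inhibition reflects antagonism; series mostly up to about 46 µM; % is scaled to controls: 0 for no effect and ±100 for the full control effect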
Nuclear receptor subfamily 1 group I member 3 (Homo sapiens), sequence (Q14994 whole entry, looked up): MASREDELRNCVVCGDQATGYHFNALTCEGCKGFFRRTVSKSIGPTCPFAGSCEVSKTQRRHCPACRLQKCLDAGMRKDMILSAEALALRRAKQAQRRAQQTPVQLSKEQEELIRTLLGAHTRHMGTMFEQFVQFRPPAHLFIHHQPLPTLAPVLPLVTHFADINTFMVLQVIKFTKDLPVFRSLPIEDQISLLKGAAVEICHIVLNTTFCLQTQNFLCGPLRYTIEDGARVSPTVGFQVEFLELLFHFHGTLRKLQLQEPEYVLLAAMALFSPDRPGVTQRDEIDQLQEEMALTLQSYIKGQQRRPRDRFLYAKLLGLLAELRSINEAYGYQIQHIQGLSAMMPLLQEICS
Summary of the method: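 Antagonist mode: compound added alongside 50 nM CITCO to HepG2-hCAR-CYP2B6 reporter cells, 24hr at 37C. Viability by CellTiter-Fluor fluorescence, then CAR-driven luciferase by ONE-Glo luminescence.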

[10] = qHTS for Hypoxia signaling pathway (HIF-1) agonists against the NCATS CANVASS Library (AID 1347375); also: potency is read from the fitted curve at half-maximal effect; as to activation: 0% is about no effect
Summary of the method: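 Beta-lactamase reporter under HRE control in ME-180 cells; compounds (11-point qHTS series) added after 5 hrs plating, then 17 hrs at 37C. FRET substrate read after 2 hr; same-well CellTiter-Glo luminescence gave viability and normalization.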

[11] = 10-beta competent E. coli microbial cell viability qHTS against the NCATS CANVASS Library (AID 1347376); also: series mostly up to about 46 µM; 0% is about no effect
Summary of the method: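 Read-out: BacTiter-Glo ATP luminescence, taken 20 min after reagent addition. Beforehand, 10-beta competent E. coli at 0.2 OD had been incubated overnight at 37C with compounds at 11 concentrations.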

[12] = DH5-alpha competent E. coli microbial cell viability qHTS against the NCATS CANVASS Library (AID 1347377); details: outcome: dose series up to 46.1 µM unless noted; as to viability signal change, negative = cytotoxic: 0% is about no effect
Summary of the method: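 Bacterial viability as ATP-dependent luminescence (BacTiter-Glo), read after overnight 37 °C exposure of DH5-alpha competent E. coli to compounds in 11-point titration.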

[13] = qHTS for H2AX Agonists against the NCATS CANVASS Library (AID 1347378); also: potency is read from the fitted curve at half-maximal effect; as to activation: 0% is about no effect
Summary of the method: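 TR-FRET readout (ex 320 nm, em 665/620 nm ratio) of phospho-H2AX (S139) in CHO-K1 lysates. Cells treated 3 hr at 37C with compound titration, 0.76% DMSO; lysis 30 min, antibody detection 24 hr at RT.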

[14] = qHTS for Activators of p53 Stress Response Pathway screened against the NCATS CANVASS Library (AID 1347388); also: potency is read from the fitted curve at half-maximal effect; as to activation: 0% is about no effect
Summary of the method: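 Beta-lactamase reporter driven by p53 response elements in HCT-116 cells, read as the 460 nm/530 nm emission ratio after CCF4 loading, following 16 h of exposure to an 11-point series. Cell viability was measured in the same wells by CellTiter-Glo luminescence.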

[15] = qHTS assay for small molecule disruptors of mitochondrial membrane potential screened against the NCATS CANVASS Library (AID 1347389); also: nearly all actives have a fitted effect of over 60% in size; also: potency is read from the fitted curve at half-maximal effect
Summary of the method: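 Mitochondrial membrane potential in HepG2: 1 h compound treatment (11-point concentration series), 30 min m-MPI dye at 37C, then dual fluorescence of J-aggregates (ex 540/em 590) and monomers (ex 490/em 535); lower red/green ratio indicates depolarization.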

[16] = Secretion counterscreen for inhibitors of the SERCaMP assay screened against the NCATS CANVASS Library (AID 1347390);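 also: light from luciferase secreted into medium read as a measure of general secretion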; also: potency is read from the fitted curve at half-maximal effect
Summary of the method: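 Luminescence from constitutively secreted GLuc in SH-SY5Y-GLuc STOP cells, read after coelenterazine addition, served as read-out. Compounds tested 0.001 - 77 uM for 20 h at 37C; Brefeldin A as positive control.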

[17] = qHTS for activators of dead-cell proteases activity screened against the NCATS CANVASS Library (AID 1347392);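 also: luminescence from protease leaking out of membrane-damaged cells cleaving impermeant substrate; 0% is about no effect; rising signal means more cytotoxicity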
Summary of the method: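 Luminescent dead-cell protease readout (AAF-aminoluciferin, 15 min, room temperature) after 5 h compound treatment of HepG2 cells (2000/well, pre-attached 18 h). Eleven concentrations.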

[18] = qHTS for inhibitors of Wild type Zika virus screened against the NCATS CANVASS Library (AID 1347396); also: potency is read from the fitted curve at half-maximal effect
Summary of the method: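 Using ATP-based luminescence (CellTiter Glo), this screen scores rescue of Vero 766 cells from wild-type Zika killing at 72 h post-infection. Compounds are tested in a concentration series.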

[19] = Viability qHTS for inhibitors of the SERCaMP assay screened against the NCATS CANVASS Library (AID 1347400); also: nearly all actives have a fitted effect of over 70% in size; also: potency is read from the fitted curve at half-maximal effect
Summary of the method: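 CellTiter-Glo luminescence measured cytotoxicity after 48 h at 37C of compound treatment (11-point series). Cells were SH-SY5Y-GLuc SERCaMP MJH297 derivatives, seeded at 1000 per well 4 h beforehand.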

[20] = OV-SAHO Cancer Cell Toxicity qHTS against the NCATS CANVASS Library (AID 1347348); also: nearly all actives have a fitted effect of over 55% in size; also: potency is read from the fitted curve at half-maximal effect
Summary of the method: as §1

CS/C=C/C(N)=O
inactive: Potency [1] | outcome [2] | Potency [3] | Potency [4] | Potency [5] | Potency [6] | Potency [7] | Potency [8] | Potency [9] | Potency [10] | outcome [11] | outcome [12] | Potency [13] | Potency [14] | Potency [15] | Potency [16] | Potency [17] | Potency [18] | Potency [19]

CC(=O)NC[C@@H]1O[C@H](CC/C=C(C)/C(C)=C/C=O)[C@H](C)C[C@H]1O
inactive: Potency [20] | Potency [1] | outcome [2] | Potency [3] | Potency [4] | Potency [5] | Potency [6] | Potency [7] | Potency [8] | Potency [9] | Potency [10] | outcome [11] | outcome [12] | Potency [13] | Potency [14] | Potency [15] | Potency [17] | Potency [18]

C[C@@H]1C(=O)[C@]23CC[C@H]1C[C@]21O[C@H]2C(C)(C)C=CC(=O)[C@]23COC1=O
inactive: Potency [1] | outcome [2] | Potency [3] | Potency [4] | Potency [5] | Potency [6] | Potency [7] | Potency [8] | Potency [9] | Potency [10] | outcome [11] | outcome [12] | Potency [13] | Potency [14] | Potency [15] | Potency [16] | Potency [17] | Potency [18] | Potency [19]

CN1C(=O)C2C(N=CN2C)N(C)C1=O (stereo not given)
inactive: Potency [20] | Potency [1] | outcome [2] | Potency [3] | Potency [4] | Potency [5] | Potency [6] | Potency [7] | Potency [8] | Potency [9] | Potency [10] | outcome [11] | outcome [12] | Potency [13] | Potency [14] | Potency [15] | Potency [16] | Potency [17] | Potency [18] | Potency [19]

O=Cc1ccc2n1C[C@@]1(C[C@H](O)[C@@H](CO)O1)OC2
inactive: Potency [20] | Potency [1] | outcome [2] | Potency [3] | Potency [4] | Potency [5] | Potency [6] | Potency [7] | Potency [8] | Potency [9] | Potency [10] | outcome [11] | outcome [12] | Potency [13] | Potency [14] | Potency [16] | Potency [17] | Potency [18] | Potency [19]

COc1ccc([C@@H]2c3cc(OC)c(OC)cc3C(=O)[C@H](C)C2C)cc1OC (stereo not given in full)
inactive: outcome [1] inactive [at 7.64 µM] | caspase activation [2] 1.81% [at 9.19 µM] | caspase activation [3] 2.3% [at 9.19 µM] | activation [4] 3.39% [at 9.19 µM] | activity change, negative = inhibition [5] 0.301% [at 11.5 µM] | activity change, negative = inhibition [6] 4.08% [at 11.5 µM] | activity change, negative = toxicity [7] -6.69% [at 9.19 µM] | activity change, negative = cytotoxicity [8] 8.45% [at 9.19 µM] | activity change, negative = inhibition [9] -2.16% [at 9.19 µM] | activation [10] -1.07% [at 7.64 µM] | viability signal change, negative = cytotoxic [12] 10.6% [at 9.19 µM] | activation [13] -1.51% [at 15.3 µM] | activation [14] 4.12% [at 9.19 µM] | activity change, negative = depolarization [15] -7.07% [at 9.19 µM] | activity change, negative = inhibition [16] -9% [at 15.3 µM] | activation (cytotoxicity) [17] -0.488% [at 9.19 µM] | activity change, negative = antiviral [18] 5.82% [at 9.14 µM] | activity change, negative = cytotoxicity [19] 9.45% [at 18.4 µM]

CC(=O)O[C@@H]1C=C2C(=O)OC[C@]2(O)[C@@]2(C)CCCC(C)(C)[C@H]12
active: Potency [1] 5.3 µM | Potency [7] 18.7 µM | Potency [15] 18.6 µM | Potency [16] 15.3 µM | Potency [18] 26.1 µM | Potency [19] 12 µM
inactive: Potency [5] | Potency [6] | outcome [11] | Potency [14]

CCC1=C2CCCN3C(=O)O[C@H]([C@H]1OC(C)=O)[C@H]23
inactive: Potency [1] | outcome [2] | Potency [3] | Potency [4] | Potency [5] | Potency [6] | Potency [7] | Potency [8] | Potency [9] | Potency [10] | outcome [11] | outcome [12] | Potency [13] | Potency [14] | Potency [15] | Potency [16] | Potency [17] | Potency [18] | Potency [19]

C=C[C@]1(C)CC[C@@H]([C@H](C)C(=O)OCC)O1
inactive: Potency [20] | Potency [1] | outcome [2] | Potency [3] | Potency [4] | Potency [5] | Potency [8] | Potency [10] | outcome [11] | outcome [12] | Potency [13] | Potency [14] | Potency [16] | Potency [17] | Potency [18] | Potency [19]

C=C(C)C(=O)O[C@H]1C[C@H](C)[C@@H](OC(C)=O)CC[C@@]2(C)O[C@@H]2[C@H]2OC(=O)C(COC(C)=O)=C12
inactive: Potency [5] | Potency [6] | outcome [11] | outcome [12] | Potency [13] | Potency [15] | Potency [17]
active: Potency [20] 2.36 µM | Potency [1] 8.41 µM | Potency [16] 17.2 µM | Potency [19] 9.57 µM

C/C(=C\[C@H](C)C(=O)CCCC1CC(=O)NC(=O)C1)C(O)[C@@H](C)[C@H](O)C/C=C/CC/C=C/C(=O)O (stereo not given in full)
inactive: Potency [20] | outcome [2] | Potency [3] | Potency [4] | Potency [5] | Potency [6] | Potency [7] | Potency [8] | Potency [9] | Potency [10] | outcome [11] | outcome [12] | Potency [13] | Potency [14] | Potency [15] | Potency [16] | Potency [17] | Potency [18] | Potency [19]

C/C=C/C(=O)[C@@H](C)C1=CC(=O)C2=C(O[C@@]34CC[C@H](O)C(C)(C)[C@@H]3CC[C@H](C)[C@@]4(C)C2)C1=O
inactive: Potency [6] | outcome [11] | outcome [12]
active: Potency [20] 6.66 µM | Potency [1] 7.49 µM | Potency [5] 8.61 µM | Potency [7] 14.8 µM | Potency [8] 20.9 µM | Potency [9] 20.9 µM | Potency [13] 15.4 µM | Potency [15] 16.6 µM | Potency [16] 17.2 µM | Potency [19] 13.5 µM

CNc1ccc(Cl)cc1C(=O)OC[C@]1(C)[C@H]2CC[C@]3(C)[C@@H](C[C@@H](OC)[C@H](C)[C@H]3C3=C(O)C(=O)OC3O)[C@]2(C)CC[C@H]1O (stereo not given in full)
inactive: Potency [20] | outcome [2] | Potency [3] | Potency [4] | Potency [5] | Potency [6] | Potency [7] | Potency [8] | Potency [9] | outcome [11] | outcome [12] | Potency [13] | Potency [15] | Potency [16] | Potency [17] | Potency [18] | Potency [19]
active: Potency [10] 13.3 µM | Potency [14] 20.9 µM
